Screens (PubChem)
This is a sample that favours compounds with a hit; in the whole collection about 19% have one here.
HT1080-NT tox – kills 2HG-producing HT-1080-NT fibrosarcoma cells; HT-1080-NT fibrosarcoma viability, CellTiter-Glo ATP luminescence, 48 h; Potency, µM (top dose mostly 46.1 µM), hits mostly cytotoxic; hit rate 1.6% among 360,000; AID 686970;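 note: NT is the 2HG producing partner of a matched IDH1 knockdown line; nearly all actives have a fitted effect of over 55% in size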
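Viability of the 2HG-overproducing fibrosarcoma line after 48 hours of compound exposure at 37 degrees C was determined by luminescence with CellTiter-Glo, and concentration-effect curves were then fitted and categorized.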
DT40 TDP1 CPT – DT40-hTDP1 cell growth loss with CPT. chicken DT40 Tdp1-/-;hTDP1 cells + 20 nM CPT, ATP luminescence, 48 h. Potency, µM (titrated, usually from 46.2 µM), usual class: inhibitors. AID 686979. hit rate 12% among 420,000; note: nearly all actives have a fitted effect of over 55% in size
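Chicken DT40 Tdp1-/- cells complemented with human TDP1, 400 cells/well, exposed to compounds plus 20 nM camptothecin for at least 48 h at 37 C; viability read as ATP content by CellTiter-Glo luminescence.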
IL-1B inflam inh – inflammasome signaling inhibition, IL-1 beta readout; THP-1 LPS/ATP IL-1B secretion, AlphaLISA, 16 h; hits give low values; activity change, % at 57.5 µM; hit rate 4.7% among 360,000; in the data active = activity change below about -50%; inconclusive = mostly about -30% to -49%
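THP-1 cells pretreated 1 hr with compounds (up to 57.5 uM final), then stimulated with LPS (250 ng/mL final) plus ATP (1.25 mM final); secreted IL-1B measured by AlphaLISA after 16 hr, decreased signal indicating inhibition.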
uPA generation – cell surface uPA generation inhibition; cell surface uPA generation assay, qHTS; Potency, µM (series often up to 38.3 µM), hits mostly inhibitors; hit rate 0.31% among 330,000; AID 540303; active = well fitted inhibition curve with a large enough effect; inconclusive = small, poorly fitted or top-dose-only effect; inactive = no such curve, though single readings can be large or run the other way; tested in mouse RAW 264.7 cells; note: nearly all actives have a fitted effect of over 55% in size
TDP1 cell noCPT – qHTS for Inhibitors of human tyrosyl-DNA phosphodiesterase 1 (TDP1): qHTS in cells in absence of CPT; DT40 Tdp1-/- hTDP1 cells, no CPT, ATP luminescence, 48 h; Potency, µM (top dose mostly 46.2 µM), actives largely listed as inhibitors; hit rate 15% among 420,000; note: nearly all actives have a fitted effect of over 55% in size
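DT40 Tdp1-/-;hTDP1 cells, no CPT (DMSO vehicle only), 400 cells/well; compounds pin-transferred; ≥48 hr, 37 °C; CellTiter-Glo 30 min RT dark, luminescence read.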
HT1080 IDH1KD tx – kills HT-1080 cells with IDH1 knockdown; HT-1080 IDH1 knockdown viability, ATP luminescence, 48 h; Potency, µM (series often up to 46.1 µM), hits mostly cytotoxic; hit rate 2% among 360,000
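Luminescent ATP read-out (CellTiter-Glo, 10 min at room temperature) after 48 h compound exposure at 37 °C gave viability of IDH1-knockdown HT-1080 cells. Activity was normalised to DMSO and cell-free wells, then fitted as concentration-response curves.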
Hits are given with their value; i = inactive; ? = inconclusive; nt = not tested or not shown; [ ] = remark or other dose. Unless noted, calls come from the whole dose curve; as a rule, active = well fitted curve in the direction sought with a large enough effect; inconclusive = small, poorly fitted or top-dose-only effect, or another doubt; inactive = no such curve, though single readings can be large; an effect the other way counts as inactive or inconclusive.

SMILES	HT1080-NT tox	DT40 TDP1 CPT	IL-1B inflam inh	uPA generation	TDP1 cell noCPT	HT1080 IDH1KD tx
O=C(/C=C/c1cccnc1)c1ccc(O)cc1	?	?	-98	i	15µM	?
COc1ccc(C(C(=O)Nc2ccc3c(c2)OCO3)N(C)C(=O)Cc2c[nH]c3ccccc23)cc1 (configuration not stated)	?	18µM	-58	i	?	?
CCOC(=O)c1cc2cc([N+](=O)[O-])ccc2oc1=O	i	i	i	i	i	i
O=C(c1ccc(N2C(=O)C3C4c5ccccc5C(c5ccccc54)C3C2=O)cc1)N1CCOCC1 (configuration not stated)	i	i	i	i	i	i
NN=C(c1cccc([N+](=O)[O-])c1)c1cccc([N+](=O)[O-])c1	i	i	i	i	?	i
COc1ccc(C(=O)NCCc2cccc(Cl)c2)cc1OC1CCN(C(C)=O)CC1	i	?	i	i	?	i
CCOC(=O)C1CCN(C(=O)c2ccc3c(=O)n4nc(Nc5cc(C)ccc5C)sc4nc3c2)CC1	i	9.2µM	i	i	18.4µM	i
Cc1ncc2c(c1CNS(=O)(=O)N(C)C)CCN(C(=O)c1ccc(-c3ccc(F)cc3)cc1)C2	nt	i[9.04 µM]	nt	nt	?	nt
COC(=O)c1c(C(=O)OC)c(-c2ccc(C)cc2)n2c1CCC2	i	i	i	nt	i	i
O=C(CCN1C(=O)/C(=C/c2cccs2)SC1=S)Nc1ccc(O)cc1	i	i	i	i	?	?
O=C(c1cc2ccccn2n1)N1CCN(c2cccc(C(F)(F)F)c2)CC1	i[9.24 µM]	i	?	nt	?	i
Cc1cc(NC2CCCCC2)n2c(n1)nc1ccccc12	i	i	i	i	?	i
Cc1cccc(-n2ncc3c2CCCC3NC(=O)C2(C(N)=O)CC2)c1C (configuration not stated)	i	10µM	i	i	?	?
COc1ccc(OCc2ccc(-c3nc(C#N)c(N4CCC(C)CC4)o3)o2)cc1	nt	?	nt	nt	23.1µM	nt
Cc1cc(C)cc(NC(=O)c2cc(S(=O)(=O)N3CCCC3)ccc2F)c1	nt	?	nt	nt	20.6µM	nt
CC(Nc1oc(-c2ccc(COc3ccccc3)o2)nc1C#N)c1ccccc1 (configuration not stated)	nt	6.51µM	nt	nt	9.2µM	nt
O=c1c2sc3ccccc3c2n(Cc2cccc(Cl)c2)c(=O)n1Cc1ccccc1	nt	13µM	nt	nt	?	nt
CC(=O)c1ccc(OCC(=O)OCC(=O)c2ccc(S(=O)(=O)N3CCCCC3)cc2)cc1	i	i	i	nt	i	i
Cc1ccc(OCCN2C(=O)c3ccccc3C2=O)c(C)c1	i	i	i	i	i	i
CC1CN(C(=S)SCC(=O)c2ccc(Cl)cc2)CC(C)O1 (configuration not stated)	i	4.1µM	i	i	2.6µM	i
Cc1nn(-c2cccc(C(F)(F)F)c2)c(=O)c2ccccc12	i	i	i	i	i	i
N#Cc1cc(-c2ccccc2)nn1-c1ccccc1	i	?	i	i	21µM	i
COc1ccc(OC)c(CNn2c(-c3ccccc3F)nc3ccccc3c2=O)c1	i	?	i	i	18µM	i
CC(NC(=O)c1ccc2c(c1)sc1nc(-c3ccccc3)cn12)C12CC3CC(CC(C3)C1)C2 (configuration not stated)	nt	i	nt	nt	i	nt
O=c1[nH]c2c(cnn2-c2ccc(Cl)cc2)c(=O)n1-c1cccc(Cl)c1	i	?	i	i	29µM	i
SMILES	HT1080-NT tox	DT40 TDP1 CPT	IL-1B inflam inh	uPA generation	TDP1 cell noCPT	HT1080 IDH1KD tx
Cc1ccc(C(=O)NCC(c2ccco2)N2CCc3ccccc3C2)cc1 (configuration not stated)	i	?	i	i	?	i
O=S(=O)(c1cccc2ccccc12)N1CCC2CC1c1cc(-c3ccc(F)cc3)ccc12 (configuration not stated)	i	?	i	i	?	i
CCOC(=O)C1CCCN(C(=O)c2ccc(S(=O)(=O)N3CCCC3)cc2)C1 (configuration not stated)	i	i	i	i	i	i
COc1ccc(NC(=O)C2c3ccccc3OCC(=O)N2Cc2cccnc2)cc1 (configuration not stated)	i	i	i	nt	i	i
Cn1c(=O)c2c(nc(NCCOc3ccc(C(C)(C)C)cc3)n2C)n(C)c1=O	i	1.5µM	i	i	1.8µM	i
CC(C)c1ccc(Nc2c(-c3ccccc3O)nc3cnccn23)cc1	nt	?	nt	nt	21µM	nt
Cc1ccccc1N(C)C(=O)c1noc2c1COc1ccccc1-2	nt	23µM	nt	nt	15µM	nt
COc1ccc(-c2nc(-c3ccccc3)c(-c3cccs3)[nH]2)cc1OC	?	18µM	?	i	15µM	i[9.24 µM]
